Screening results deposited in PubChem BioAssay by several laboratories.
S1P2 agonist: S1P2 receptor agonists, primary screen, cell-based; S1P2-expressing cell line, agonist reporter read-out; 97,000 tested, 0.46% active; activation, % at 4.5 µM; in the data active = activation above about 16%;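 also: 0% = vehicle low control and 100% = maximal reference agonist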
LYP inh 2: PTPN22 phosphatase inhibitors, primary screen, biochemical, DiFMUP fluorescence, 2 µM | recombinant LYP catalytic domain | 96,000 tested, 0.21% active | inhibition, % at 2 µM | Tyrosine-protein phosphatase non-receptor type 22 (Homo sapiens), Q9Y2R2;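 active = inhibition at 2 µM at or above a set limit, the screen mean plus 3 SD, cut at about 24% in these data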;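 also: 0% = DMSO with enzyme and 100% = enzyme fully blocked by orthovanadate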
LYP act: LYP phosphatase activators, primary screen, biochemical, DiFMUP fluorescence, 2 µM. Tyrosine-protein phosphatase non-receptor type 22 (Homo sapiens), Q9Y2R2. recombinant LYP; 0 = plate median, 100 = signal doubled. activation, % at 2 µM. 96,000 tested, 0.11% active. AID 697, 2007;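 active = activation at 2 µM above a set limit, the mean plus 5 SD, cut at about 37% in these data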
S1P2 blocker: human S1P2 receptor antagonists, primary screen, cell-based | 97,000 tested, 0.21% active | Sphingosine 1-phosphate receptor 2 (Homo sapiens), O95136 | inhibition, % at 5 µM | cell-based S1P2 antagonist assay, inhibition at 5 uM; in the data active = inhibition above about 45%;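 also: CRE beta-lactamase reporter cells expressing human S1P2 stimulated with S1P; 0% = agonist at EC80 alone and 100% = agonist plus reference antagonist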
GALR2 ag: GALR2 receptor agonists, primary screen, cell-based. Galanin receptor type 2 (Homo sapiens), O43603. GALR2-expressing cells, agonist activation read-out. activation, % (concentration not given with the values). 140,000 tested, 0.48% active. AID 803, 2007; in the data active = activation above about 5%, passing the limit was not always enough;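 also: 0% = vehicle buffer wells and 100% = reference agonist at full effect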
Target sequence (O43603 whole entry, looked up): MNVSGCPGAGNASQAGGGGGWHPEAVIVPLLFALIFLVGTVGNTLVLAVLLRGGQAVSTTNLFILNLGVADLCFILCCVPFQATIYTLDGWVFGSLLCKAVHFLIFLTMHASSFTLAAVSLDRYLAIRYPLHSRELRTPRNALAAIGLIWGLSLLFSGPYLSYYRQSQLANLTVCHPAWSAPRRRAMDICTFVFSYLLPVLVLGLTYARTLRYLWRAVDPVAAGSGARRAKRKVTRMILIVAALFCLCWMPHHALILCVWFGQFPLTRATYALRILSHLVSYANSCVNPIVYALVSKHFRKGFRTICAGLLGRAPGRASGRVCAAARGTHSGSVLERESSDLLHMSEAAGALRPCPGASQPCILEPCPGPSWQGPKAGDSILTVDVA
GALR2 blocker: GALR2 antagonists in receptor-expressing cells, primary screen | 140,000 tested, 0.39% active | inhibition, % at 4 µM | antagonist mode;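 also: cells stimulated with galanin 1-16 at roughly its EC80; 0% = agonist challenge control and 100% = basal control without agonist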
GALR2 ant conf: GALR2 antagonists, retest of hits, confirmation, cell-based. GALR2-expressing cells, antagonist mode, inhibition. inhibition, % at 4 µM. shares compounds with GALR2 blocker. 480 tested, 60% active;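 also: cells stimulated with galanin at about its EC80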
BLA inh counter: inhibitors of NFAT-driven beta-lactamase reporter, confirmation, counter-screen for GALR2 antagonist project, CHO NFAT-bla cells, FRET readout | 480 tested, 36% active | thapsigargin-stimulated | shares compounds with GALR2 blocker | AID 867, 2007 | inhibition, % at 4.2 µM;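 active = inhibition above the mean inhibition across tested compounds plus 3 SD, cut at about 27% in these data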;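 also: 0% = 500 nM thapsigargin stimulated wells and 100% = unstimulated BSA only wells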
* marks the source's active call; other numbers are inactive results. Hits are enriched below; roughly 1.3% of the tested compounds scored in any of these assays. Rule as the data show it, unless noted: active = inhibition above about 27%; inactive = the rest.

`C=CCn1c(O)c(/C=C2/C=CC=N2)c(=O)[nH]c1=O` gave GALR2 ag -0.9, GALR2 blocker 34.6*, GALR2 ant conf 24.7 and BLA inh counter 10.1.
`Brc1ccc2c(c1)C(OC1CN3CCC1CC3)c1ccccc1CS2` (stereo not drawn) gave GALR2 ag 0.7 and GALR2 blocker -7.8.
For COc1cc(/C=C/[N+](=O)[O-])ccc1O the results were GALR2 ag -2.0, GALR2 blocker 52.3*, GALR2 ant conf 55.4* and BLA inh counter 22.7.
CC(=O)OC1(c2ccc(C)cc2)CN2CCC1c1ccccc12 (stereo not drawn) was read as S1P2 agonist -4.3, LYP inh 2 0.5, LYP act 1.1, S1P2 blocker 2.0, GALR2 ag -2.4, GALR2 blocker 39.0*, GALR2 ant conf 17.2 and BLA inh counter 14.2.
`Nc1cc(Cl)c2nonc2c1[N+](=O)[O-]` gave GALR2 ag 4.3, GALR2 blocker 37.1*, GALR2 ant conf 35.4* and BLA inh counter 12.1.
Screening O=C(COc1ccccc1)Nc1ccc(Cl)cc1C(=O)c1ccccc1 returned GALR2 ag 0.2 and GALR2 blocker 7.5.
CN1C(=O)C(=Cc2ccccc2OCc2ccccc2Cl)C(=O)N(C)C1=O was read as GALR2 ag -1.2 and GALR2 blocker -3.6.
`CCCCn1c(NC(=O)c2ccco2)c(C(=O)OCC)c2nc3ccccc3nc21` gave S1P2 agonist -2.6, LYP inh 2 -4.1, LYP act 3.4, S1P2 blocker 16.9, GALR2 ag 0.0 and GALR2 blocker 0.9.
For CC(=O)OC(C)(C)/C=C/C(=O)[C@](C)(O)[C@H]1[C@H](O)C[C@@]2(C)[C@@H]3CC=C4[C@H](C[C@H](O)C(=O)C4(C)C)[C@]3(C)C(=O)C[C@]12C the results were GALR2 ag -2.8, GALR2 blocker 72.2*, GALR2 ant conf 86.9* and BLA inh counter 102.4*.
For COc1ccccc1OP(=O)(Nc1cccnc1)Oc1ccccc1OC the results were GALR2 ag -0.9 and GALR2 blocker 25.7.
For CN(C)P(=O)(C(Cl)=C(N1CCCCC1)N1CCCCC1)N(C)C the results were S1P2 agonist -2.9, LYP inh 2 -2.2, LYP act -0.8, S1P2 blocker -14.7, GALR2 ag -0.7 and GALR2 blocker -1.8.
Screening O=C(C1CCN(S(=O)(=O)N2CCOCC2)CC1)N1CCC2(CC1)OCCO2 returned S1P2 agonist -4.9, LYP inh 2 6.6, LYP act -7.7, S1P2 blocker 10.7, GALR2 ag -1.3 and GALR2 blocker 5.5.
